# High-throughput results as filed in PubChem.
# Hits are enriched below; roughly 3.5% of the tested compounds scored in any of these assays.
# BoNT-F LC inh – BoNT/F light chain protease inhibitors, primary screen, biochemical, flow cytometry, MLPCN library; Botulinum neurotoxin type F light chain protease (Clostridium botulinum); inhibition, % at 10 µM; Multiplex microsphere protease cleavage assay; AID 588497, 2011; 360,000 compounds, 0.22% hits; in the data active = inhibition above about 35%, passing the limit was not always enough; inconclusive = no clear call, values can overlap the other calls
# Autofluor counter – flagged as autofluorescent in microsphere protease counterscreen; compound autofluorescence counterscreen, microsphere flow cytometry; hits give high values; fluorescence intensity (test concentration not listed); 360,000 compounds, 3.1% hits; AID 624483; in the data active = fluorescence intensity above about 16000; inconclusive = no clear call, values can overlap the other calls
# BoNT-A LC inh2 – BoNT/A light chain protease inhibitors, primary screen, biochemical, flow cytometry, MLPCN library; 360,000 compounds, 0.17% hits; inhibition, % at 10 µM; multiplex microsphere protease substrate cleavage; Botulinum neurotoxin type A light chain protease (Clostridium botulinum A str. ATCC 3502)
# 3CLpro inhibitor – SARS-CoV 3CLpro protease inhibitors, primary screen, biochemical, quenched FRET; Replicase polyprotein 1ab (Severe acute respiratory syndrome coronavirus), P0C6X7; recombinant SARS-CoV 3CLpro, quenched FRET peptide cleavage; inhibition, % at 6 µM; 290,000 compounds, 0.14% hits; AID 1706, 2009; in the data active = inhibition above about 12%
# Anthrax LF inh2 – Bacillus anthracis LF protease inhibitors, primary screen, biochemical, multiplex microsphere, MLPCN library | 360,000 compounds, 0.12% hits | multiplex microsphere protease cleavage assay | Lethal factor (Bacillus anthracis), P15917 | inhibition, % at 10 µM
# A number is an active result; 0 = inactive; ? = inconclusive; - = no result given. Rule as the data show it, unless noted: active = inhibition above about 30%; inconclusive = no clear call, values can overlap the other calls; inactive = below that.
SMILES,BoNT-F LC inh,Autofluor counter,BoNT-A LC inh2,3CLpro inhibitor,Anthrax LF inh2
Cn1cnc([N+](=O)[O-])c1Sc1ncccc1N,0,22024,0,0,0
O=C(NCc1ccc(F)cc1)c1cc(-c2cccs2)on1,0,0,0,0,0
COc1cccc(C(=O)Nc2ncc3c(n2)CC(c2ccc(OC)cc2OC)CC3=O)c1 (configuration not stated),0,24133,?,0,0
O=C(NCCn1ccc2ccccc21)C1CCCCC1,0,0,0,0,0
CCCCNC(=O)NS(=O)(=O)c1ccc(C)cc1,0,0,0,0,0
O=C(Cc1csc(N2CCOCC2)n1)N/N=C/c1ccc(O)c(O)c1O,0,0,0,0,0
O=C(CSc1nnnn1-c1ccccc1)NCc1cccs1,0,16730,0,0,0
O=C(/C=C/c1ccccc1)Oc1cccc2cccnc12,0,0,0,0,0
O=C1C(Cc2ccc(F)cc2)SC(=Nc2ccccc2)N1c1ccccc1 (configuration not stated),0,0,0,0,0
CC(O)c1cccc(N=Cc2ccc3ccccc3c2O)c1 (configuration not stated),?,0,0,0,42
Cc1ccc(NC(=O)N(C2=NCC(C)S2)c2ccccc2)cc1 (configuration not stated),0,19772,?,0,0
Cn1c(=O)[nH]c(=O)c2c1nc(Br)n2CCSc1nc2ccccc2o1,0,22279,?,0,0
O=S(=O)(c1ccccc1)N1CCN(C(=S)NC2CCCC2)CC1,0,0,0,0,0
Cc1cc(NC(=O)CCCC(=O)N(CC(=O)NCCc2ccccc2)Cc2ccc(F)cc2)no1,0,20415,0,0,0
COc1ccc(-c2nc3c(n2O)CCC/C3=N\O)cc1,0,21176,?,0,0
COc1ccccc1N1CCN(Cc2ccccc2)CC1,0,0,0,0,0
CCOc1ccc(C(=O)N(CN2CCCC2=O)c2ccc(C)cc2)cc1,-,-,-,0,-
Cc1ccc(CSc2nc3c(c(=O)[nH]2)CCC3)cc1,0,20993,?,0,0
CCOC(=O)c1ccc(N2C(=O)[C@@H](c3ccccc3)[C@H]2c2ccccc2)cc1,0,0,0,-,0
CC(C)SCCCCOc1ccc2ccccc2c1,0,21736,0,0,0
COc1ccccc1Nc1ncc(C(=O)Nc2ccc(OC)c(OC)c2)c2ccccc12,0,0,0,0,0
CCN1C(=O)[C@H]2[C@@H](c3ccc(-c4ccc(OC)cc4)cc3)N[C@@](CC(C)C)(C(=O)OC)[C@H]2C1=O,0,0,0,-,0
CCOc1ccc(NC(=O)CC2C(=O)N(c3ccccc3)C(=O)N2Cc2ccccn2)cc1 (configuration not stated),0,22858,?,0,0
Cc1ccc(-c2nnn(CC(=O)NCCc3ccc4c(c3)OCO4)n2)o1,0,0,0,0,0
COc1ccc(-c2nc(CS(=O)CC(=O)NCc3ccc(Cl)cc3)c(C)o2)cc1OC (configuration not stated),0,0,0,0,0
SMILES,BoNT-F LC inh,Autofluor counter,BoNT-A LC inh2,3CLpro inhibitor,Anthrax LF inh2
O=C(CSc1nnc(-c2ccccc2)n1-c1ccccc1)c1cccs1,0,21163,?,0,0
CN(C)C(=O)CSc1nnc(C23CC4CC(CC(C4)C2)C3)o1,0,22684,?,0,0
COc1ccc(-c2c(S(=O)(=O)c3ccccc3)cnn2-c2ccccc2)cc1,0,21873,0,0,0
COc1cc(CN2CCCC(C)C2)cc([N+](=O)[O-])c1O (configuration not stated),0,23731,0,0,0
CCc1ccc2c(c1)cc(CN(Cc1ccco1)C(C)=O)c1nnnn12,0,0,0,0,0
Cc1cc(=O)oc2cc(OCC(=O)NC3CCN(Cc4ccccc4)CC3)c(Cl)cc12,0,0,0,0,0
O=C(Oc1cccc(-n2cnnn2)c1)C1CCCCC1,0,0,0,0,0
CCCCCCSc1cc(-c2nc3ccc(Cl)cn3c2NCCCC)ccc1OC,0,0,0,-,0
CCCN(CCC)C(=S)NC(=O)c1ccc(Cl)cc1Cl,0,21981,0,0,0
COc1ccccc1/C=C/C(=O)NCC(=O)N/N=C/c1cccnc1,0,0,0,0,0
Cc1ccc(OCC(O)CN2CCN(CC(O)COc3ccc(C)cc3)CC2)cc1 (configuration not stated),0,17745,0,0,0
O=C(Nc1ccccc1N1CCOCC1)C1CCCO1 (configuration not stated),0,0,0,-,0
Nn1c(SCc2cccc3ccccc23)nnc1-c1ccco1,0,22596,0,0,0
c1ccc(CNC2CCCCCCC2)cc1 (tested in a mixture with another compound),0,0,0,-,0
Cc1nc2oc3c(NCC4CCCO4)ncnc3c2c2c1COC(C)(C)C2 (configuration not stated),0,22824,0,0,0
O=c1[nH][nH]c2nc(C(F)(F)F)cc(C(F)(F)F)c12,0,22696,?,0,0
Cc1cccc(N(CC(=O)N2CCN(c3ccc(F)cc3)CC2)S(C)(=O)=O)c1C,0,0,0,0,0
CSc1ccccc1NC(=O)CSc1nnnn1-c1ccccc1SC,0,0,0,0,0
O=C1CC(NCc2ccccc2F)C(=O)N1c1ccccc1 (configuration not stated),0,16529,0,0,0
CCOC(=O)c1cnc(Nc2nc3ccccc3o2)nc1C,0,20539,0,0,0
CC(C)C(=O)Nc1ccc(Cc2ccc(NC(=O)C(C)C)c(O)c2)cc1O,0,16658,0,0,0
COc1ccc(OC)c(C2=Nn3c(nnc3-c3cccc(OC(C)C)c3)SC2)c1,0,16655,0,0,0
COc1ccccc1CNc1nc2ccccc2n1CCN1CCCCC1,0,0,0,0,0
S=c1[nH]nc(-c2ccccc2)n1C1C=CCCC1 (configuration not stated),0,16741,0,0,0
N#Cc1ccc(C(=O)Nn2cnnc2)cc1,0,0,0,0,0
O=C(/C=C/c1cccc(Cl)c1)NCc1ccncc1,0,0,0,0,0
Cc1cc(C(=O)N2CCN(c3ncccn3)CC2)sc1-c1ccccc1,0,24354,?,0,0
Cc1ccc2c(c1)N(Cc1ccccn1)C(=O)C(C)O2 (configuration not stated),0,24586,0,0,0
COC(=O)c1ccsc1NC(=O)CSc1nnnn1-c1ccccc1SC,0,24392,0,0,0
